Assay outcomes: PubChem, National Center for Advancing Translational Sciences (NCATS)
The list is not random: actives were taken first. Their share in the collection is about 3.4%.
KDM4E inh: inhibitors of human JMJD2E histone demethylase; B2RXH2; JMJD2E catalytic domain, FDH-coupled NADH fluorescence (FDH is formaldehyde dehydrogenase); Potency, µM (series often up to 57.1 µM), inactives show top-dose activity change, negative = inhibition, most hits filed as inhibitors; hit rate 1.6% among 230,000; active means well fitted inhibition curve with a large enough effect, not every such curve was filed as active; inconclusive means small, poorly fitted or top-dose-only effect, or another doubt; inactive means no such curve, though single readings can be large or run the other way;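 further: 0% = wells with enzyme and -100% = buffer wells without enzyme; nearly all actives have a fitted effect of over 50% in size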
Target sequence (B2RXH2 1-337 limits assumed): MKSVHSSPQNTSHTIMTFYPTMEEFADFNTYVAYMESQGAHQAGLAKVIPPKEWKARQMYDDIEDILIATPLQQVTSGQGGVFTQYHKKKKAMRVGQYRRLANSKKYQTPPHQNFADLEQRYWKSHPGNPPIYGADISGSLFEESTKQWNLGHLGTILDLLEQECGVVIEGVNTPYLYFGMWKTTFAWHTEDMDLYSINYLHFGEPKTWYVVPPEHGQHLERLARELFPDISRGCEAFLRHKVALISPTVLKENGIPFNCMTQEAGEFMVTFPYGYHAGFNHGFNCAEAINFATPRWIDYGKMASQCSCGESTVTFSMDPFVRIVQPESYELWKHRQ
Tau fluor cs: counter-screen for tau fibril formation inhibitors; Potency, µM (titrated, usually from 57.7 µM), for the others: top-dose activity change, negative = decrease; tau K18 P301L Alexa594 fluorescence, heparin fibrillization; hit rate 0.93% among 280,000; AID 1463; further: nearly all actives have a fitted effect of over 55% in size
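Human K18 P301L tau (15 uM unlabeled plus 0.24 uM Alexa 594-labeled, final) in 100 mM sodium acetate pH 7 was mixed with compound and 20 uM heparin and incubated 6 hr at 37 C.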
Tau FP inhib: inhibitors of human tau fibril formation; AID 1468; P10636; hit rate 0.39% among 280,000; Potency, µM (highest dose often 57.7 µM), for inactives: at the highest dose activity, negative = inhibition, hits mostly inhibitors; K18 P301L tau heparin fibrillization, Alexa594 FP, 6 h; further: nearly all actives have a fitted effect of over 55% in size
Target sequence (P10636 561-689 P618L limits assumed): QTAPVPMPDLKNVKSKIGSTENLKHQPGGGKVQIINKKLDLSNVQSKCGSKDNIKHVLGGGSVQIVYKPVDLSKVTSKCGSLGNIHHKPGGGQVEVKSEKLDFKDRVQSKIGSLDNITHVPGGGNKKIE
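Heparin (20 uM) drove fibril formation of recombinant tau K18 P301L, 15 uM unlabeled with 0.24 uM Alexa 594 label, for 6 hr at 37 C in 100 mM sodium acetate pH 7. Fluorescence polarization (555/632 nm) read 1 hr after 30 uM ThT.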
RGS12 GoLoco inh: blocks human Gai1 binding to RGS12 GoLoco peptide, red readout | P63096 | Potency, µM (titrated, usually from 61.6 µM), inactives show at the top dose activity, negative = inhibition, hits mostly inhibitors | AID 880 | Gai1:RGS12 GoLoco peptide FP, rhodamine, 10 min | hit rate 0.44% among 230,000; active means well fitted inhibition curve with a large enough effect, not every such curve was filed as active; inactive means no such curve, though single readings can be large or run the other way; further: nearly all actives have a fitted effect of over 30% in size
Tau fibril ThT: blocks human tau fibril formation measured by thioflavin T. recombinant tau K18 P301L (four-repeat tau fragment), heparin-induced fibrillization, ThT fluorescence. Potency, µM (titrated, usually from 57.4 µM), without a hit: top-dose activity, negative = inhibition, most hits filed as inhibitors. P10636. hit rate 2.1% among 270,000. AID 1460; further: nearly all actives have a fitted effect of over 55% in size
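Recombinant human tau K18 fragment […] carrying P301L, 15 uM unlabeled plus 0.24 uM Alexa 594-labeled, was fibrillized with 20 uM heparin in 100 mM sodium acetate pH 7 for 6 hr at 37 C; 30 uM ThT fluorescence read after 1 hr.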
* = called active by the depositor; i = inactive; ? = inconclusive; / = no result shown; [ ] = remark or other dose. Unless noted, the call rests on the fitted dose curve; in most records, active means well fitted curve in the direction sought with a large enough effect; inconclusive means small, poorly fitted or top-dose-only effect, or another doubt; inactive means no such curve, though single readings can be large; an effect the other way counts as inactive or inconclusive. Unless noted, on the % scale 0 is the no-effect control and ±100 the full control effect; potency means the concentration at half of the fitted maximal effect.

SMILES | KDM4E inh | Tau fluor cs | Tau FP inhib | RGS12 GoLoco inh | Tau fibril ThT
O=C(O)c1ccccc1C(=O)Nc1n[nH]c(=S)s1 | 3.98µM* | -13.7% | ? | -11.9% | ?
Cc1cc(N)n2ncc(-c3ccc(F)cc3)c2n1 | ? | ? | ? | 5.8% | ?
N#Cc1c(Nc2cccc(F)c2)sc(C(=O)c2ccc(Cl)cc2)c1N | / | ? | ? | / | 28.2µM*
O=C(O)c1cc(C(=O)O)cc(-c2ccc(/C=c3/sc4nc5ccccc5n4c3=O)o2)c1 | 12.6µM* | -8.4% | 1.6% | -13.9% | ?
CC(=O)Nc1cccc(-c2csc(Nc3ccc(C)cn3)n2)c1 | -8.2% | 14.1µM*[quencher] | 14.3% | 13.8% | ?
O=C(O)c1ccc(N/N=C/c2ccnc3ccccc23)cc1 | -6.5% | ? | 5.7% | -3.9% | 5.01µM*
CN(CCO)c1nc(N)c2c(N)nc3c(c2c1C#N)CC(=O)N3C1CCCC1 | ? | ? | ? | 4.6% | 28.2µM*
Cc1ccc2c(c1)c1c(c(=O)n(-c3cccc(Cl)c3)c(=O)n1CC(=O)NCCC1=CCCCC1)n2C | / | -2.7% | -6.9% | / | 2.3%
CCOC(=O)c1ccc(NS(=O)(=O)c2cn(C)c(C)n2)cc1 | / | 1.7% | -6.3% | / | 0.6%
COc1ccc(OC)c2c(=S)c3ccccc3[nH]c12 | ? | 11.2µM*[quencher] | 7.94µM* | 3.1% | 3.98µM*
COc1ccc(CC(=O)Nc2ccc(S(=O)(=O)Nc3cc(C)on3)cc2)cc1OC | 8.0% | -13.3% | -14.0% | / | -17.0%
NNC(=O)c1ccc(N2CCc3ccccc32)c([N+](=O)[O-])c1 | 3.0% | ? | 10.1% | 6.5% | 14.1µM*
Cc1cc(C)nc(SCC(=O)N/N=C/c2cccn2-c2cccc(C(F)(F)F)c2)n1 | -5.3% | -3.0% | 7.9% | -34.1% | -6.0%
O=C(N=Nc1c(O)n(Cc2ccccc2)c2ccccc12)c1ccncc1 | 3.0% | -11.1% | 0.5% | 6.7% | 15.8µM*
Cc1cc(O)c(C(C)C)cc1N=Cc1ccccc1O | -31.1% | ? | 8.91µM* | 2.5%[14.2 µM] | 3.55µM*
CCOc1ccccc1-c1c2cc(O)c(=O)cc-2oc2cc(O)c(O)cc12 | -9.2% | 17.2% | 14.1µM* | i | ?
Cc1nn(-c2ccccc2)c(C)c1/C=N\N1CCN(c2ccc(Cl)cc2)CC1 | 2.5% | ? | -7.6% | -5.8% | 8.91µM*
Cc1cc(-c2csc(N)n2)c(C)n1C | -16.0% | ? | ? | 40.1% | 31.6µM*
COc1cccc(-n2c(N)c(-c3nc4ccccc4[nH]3)sc2=S)c1 | -1.6% | 15.8µM*[quencher] | 13.1% | -5.9% | 7.94µM*
O=C1Nc2ccc(Br)cc2/C1=C/C1CC=CCC1 (stereo not drawn) | -11.0% | ? | ? | 8.9% | ?
COc1cc(/C=C2\SC(=O)NC2=O)ccc1Oc1ccc([N+](=O)[O-])cn1 | -4.2% | -12.4% | 3.0% | 10.0% | ?
CN(C)c1ccc(CC2C(=O)Nc3ccccc32)cc1 (stereo not drawn) | 3.16µM* | ? | ? | -0.5% | 31.6µM*
CC1CCC(NC(=O)CCc2cn(Cc3ccc(F)cc3)c3ccccc23)CC1 (stereo not drawn) | / | 3.4% | 3.1% | / | -0.5%
COc1ccc(N=Cc2nc(-c3ccccc3)oc2OC(=O)c2ccccc2)cc1 | 6.2% | -17.4% | ? | -4.1% | ?
O=C(N/N=C/c1ccccn1)c1cc(-c2ccccc2)nc2ccccc12 | 25.1µM* | ? | -6.8% | 4.9% | ?
SMILES | KDM4E inh | Tau fluor cs | Tau FP inhib | RGS12 GoLoco inh | Tau fibril ThT
Cc1nc2ccccc2c(=O)n1/N=C/c1ccccc1O | 25.1µM* | -25.5% | -5.8% | 1.2% | -14.0%
C/C(=C\C=C(C#N)C#N)c1cc(C#N)c(N)o1 | ? | -15.4% | -10.0% | -47.6% | 12.6µM*
CC1=C(C(=O)N2CCCCC2)C(c2cccc(Cl)c2)n2c(nc3ccccc32)N1 (stereo not drawn) | / | -12.1% | 8.9% | / | -10.1%
COc1ccc2nc(NNC(=O)c3cc(=O)c4ccccc4o3)sc2c1 | 31.6µM* | ? | -19.7% | -1.4% | 4.47µM*
CC1(C)CC(=O)C(CC2C(=O)CC(C)(C)CC2=O)C(=O)C1 | -0.1% | ? | ? | -1.6% | 10µM*
CC(C)c1ccc(/C=C2\CC/C(=C\C=N\N(C)C)C2=O)cc1 | ? | -19.5% | ? | 40.5% | 3.16µM*
COc1cc(/C=N/N2C(=O)CSC2=S)ccc1O | 3.4% | -20.1% | -6.4% | 135.8% | 14.1µM*
CCN(CC)c1ccc(C=Nc2ccc(C#N)cc2)c(O)c1 | ? | -3.3% | -1.7% | 41.4% | ?
N=C(N)N=Nc1c(O)[nH]c2ccc(Br)cc12 | -21.8% | -8.7% | -1.6% | 0.3% | ?
CCCNC(=O)Cn1sc2nc(C)cc(C)c2c1=O | ? | -23.1% | 15.8µM* | 7.94µM* | /
CCOc1cc(N2CCOCC2)c(OCC)cc1NC(=O)[C@H](C)N1C(=O)C2CC=CCC2C1=O (stereo partly drawn) | -3.6% | -3.2% | 3.8% | 2.5% | -1.5%
COc1cc(C(=O)Nc2ccc(-c3cc(C(F)(F)F)nn3-c3ccccc3)cc2)cc(OC)c1OC | / | ? | ? | / | -2.0%
O=[N+]([O-])c1c(NCCCO)cc(Sc2ccc(Cl)cc2)c2nonc12 | -3.2% | ? | ? | 0.1% | 12.6µM*
COc1ccc(NCc2ccc([N+](=O)[O-])s2)cc1 | ? | -27.2% | -2.6% | 5.6% | ?
Cc1ccc(-n2ccn(CC(=O)c3ccc(F)cc3)c(=O)c2=O)cc1C | / | 1.2% | 5.5% | / | -12.2%
CCOC(=O)c1c(C)n(-c2ccc(C)cc2)c2c(C(C(C)=O)C(=O)O)c(Br)c(O)c(O)c12 (stereo not drawn) | ? | ? | ? | -18.0% | ?
O=S(=O)(NCCc1csc2nc(-c3ccc(F)cc3)nn12)c1ccc(Oc2ccccc2)cc1 | / | -14.7% | ? | / | -0.7%
COc1cc(OC)cc(C(=O)NCc2ccc3c(c2)CCN3C(=O)c2ccccc2)c1 | / | -7.1% | 2.5% | / | 0.0%
O=C(/C=C/c1ccccc1)/C=C/c1ccccc1 | -4.3% | -20.3% | ? | -9.8% | 7.94µM*
CCCc1ccc(OCC(=O)Nc2scc(-c3cccs3)c2C(=O)OC)cc1 | / | -23.4% | ? | / | 22.4µM*
COc1cccc(NC(=O)Nc2cc(NC(=O)Nc3cccc(OC)c3)c(C)nc2C)c1 | 5.8% | 11.2µM*[quencher] | 22.4µM* | -3.5% | 9.1%
O=C(NCCn1cc(SCc2ccc(F)cc2)c2ccccc21)c1cccs1 | / | 7.94µM*[quencher] | -4.9% | / | ?
CCCN1C(=O)c2[nH]nc(-c3ccccc3O)c2C1c1cccc(OCc2ccccc2)c1 (stereo not drawn) | / | ? | ? | / | -4.1%
